Compounds with a hit are over-represented: about 18% of the library has one in this group of screens.
VDR inh = vitamin D3 receptor (human) inhibition. VDR-SRC2-3 peptide fluorescence polarization, 2 h. AID 504847. P11473. Potency, µM, most hits filed as inhibitors. 400,000 tested, 0.93% active
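Signal is fluorescence polarization, reporting how far test compounds block the interaction of VDR with the SRC2-3 coregulator peptide after a 2 h room-temperature incubation.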
KAT2A inh = blocks human GCN5L2 histone acetyltransferase; Potency, µM (doses to about 58.9 µM), usual class: inhibitors; 390,000 tested, 0.21% active; Q92830; GCN5L2 HAT assay, ThioGlo1 CoA-SH fluorescence; AID 504327
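ThioGlo1-coupled HAT assay: 20nM GCN5L2, 70uM acetyl-CoA, 75uM H3(1-25) peptide, pH 7.5. Fluorescence read at 340/540nm at start and after 20 min at room temperature.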
TDP1 inh = inhibitors of human tyrosyl-DNA phosphodiesterase TDP1 | 350,000 tested, 0.28% active | Potency, µM (highest dose often 130 µM), usual class: inhibitors | Q9NUW8 | AID 485290 | recombinant TDP1, AlphaScreen DNA substrate cleavage; also: nearly all actives have a fitted effect of over 40% in size
Target sequence (Q9NUW8 whole entry, looked up): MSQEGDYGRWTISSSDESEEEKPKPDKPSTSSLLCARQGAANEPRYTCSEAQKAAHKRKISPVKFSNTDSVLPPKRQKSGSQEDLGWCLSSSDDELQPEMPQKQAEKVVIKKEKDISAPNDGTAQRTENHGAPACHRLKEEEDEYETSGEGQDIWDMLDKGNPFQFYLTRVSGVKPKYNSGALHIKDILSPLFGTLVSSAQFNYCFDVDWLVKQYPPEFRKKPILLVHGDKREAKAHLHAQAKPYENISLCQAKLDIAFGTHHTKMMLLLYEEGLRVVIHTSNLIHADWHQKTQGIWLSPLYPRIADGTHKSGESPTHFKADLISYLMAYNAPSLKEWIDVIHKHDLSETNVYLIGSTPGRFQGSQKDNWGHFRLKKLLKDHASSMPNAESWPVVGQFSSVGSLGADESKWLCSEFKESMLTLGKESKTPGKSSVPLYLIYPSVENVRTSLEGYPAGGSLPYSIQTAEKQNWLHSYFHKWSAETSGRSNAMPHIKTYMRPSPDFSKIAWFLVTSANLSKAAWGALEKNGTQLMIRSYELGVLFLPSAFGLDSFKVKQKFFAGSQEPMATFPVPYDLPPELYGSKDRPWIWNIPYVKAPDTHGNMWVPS
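Recombinant human Tdp1 (E. coli-expressed, 1 nM final) preincubated with compounds 15 min at room temperature, then 5'-biotin/3'-phosphotyrosine-FITC DNA substrate (15 nM final) added for 5 min. AlphaScreen beads (10 ug/ml final) added 10 min; cleavage lowers signal.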
TDP1 cell CPT = DT40-hTDP1 cell growth loss with CPT. chicken DT40 Tdp1-/-;hTDP1 cells + 20 nM CPT, ATP luminescence, 48 h. Potency, µM (series often up to 46.2 µM), hits mostly inhibitors. 420,000 tested, 12% active. AID 686979; also: nearly all actives have a fitted effect of over 55% in size
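Chicken DT40 Tdp1-/- cells stably complemented with human TDP1 were seeded at 400 cells/well in medium containing 20 nM camptothecin, exposed to pin-transferred compounds, and grown at 37 °C for at least 48 hr. Viability was read as ATP luminescence.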
PLK1 PBD block = blocks phosphopeptide binding to human PLK1 polo-box domain; P53350; Plk1 PBD binding of FITC phosphopeptide, fluorescence polarization; Potency, µM, actives largely listed as inhibitors; 360,000 tested, 2.8% active; AID 720504; also: series mostly up to about 57 µM; nearly all actives have a fitted effect of over 65% in size
TDP1 cell noCPT = qHTS for Inhibitors of human tyrosyl-DNA phosphodiesterase 1 (TDP1): qHTS in cells in absence of CPT. DT40 Tdp1-/- hTDP1 cells, no CPT, ATP luminescence, 48 h. Potency, µM (doses to about 46.2 µM), usual class: inhibitors. 420,000 tested, 15% active; also: nearly all actives have a fitted effect of over 55% in size
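Growth kinetics read by CellTiter-Glo luminescence after ≥48 hr at 37 °C. Cells: DT40 Tdp1-/- stably carrying human TDP1, 400 per well, compound exposure in the absence of CPT (DMSO vehicle).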
Hits are given with their value; . = inactive; ? = inconclusive; / = not tested or not shown; ! = not active in a repeat; [ ] = another dose, or the depositor's remark. Calls follow the shape of the dose curve; as a rule, active = well fitted curve in the direction sought with a large enough effect; inconclusive = small, poorly fitted or top-dose-only effect, or another doubt; inactive = no such curve, though single readings can be large; an effect the other way counts as inactive or inconclusive.

SMILES	VDR inh	KAT2A inh	TDP1 inh	TDP1 cell CPT	PLK1 PBD block	TDP1 cell noCPT
O=C(Nc1cccc(Cl)c1)c1cc(N=Nc2ccc([N+](=O)[O-])cc2Cl)ccc1O	.	.	.	5.2µM	?	2.6µM
CC1CCCN(S(=O)(=O)c2ccc(NC(=O)c3nc(SC(C)C)ncc3Cl)cc2)C1 (stereo not given)	.	.	.	8.2µM	/	13µM
CC1CCC(NC(=O)c2ccc3c(c2)N(Cc2ccccc2)C(=O)c2ccccc2S3(=O)=O)CC1 (stereo not given)	.	.	.	?	/	.
COc1ccc(N2C(=O)c3cccc4cccc(c34)C2=O)cc1	.	.	.	.	.	.
O=C(CSc1nc2c(c(=O)[nH]1)CCCC2)Nc1ccc(Br)cc1	.	.	.	?	/	?
COc1ccc(-c2cc(=O)c3c(O)cc(O)cc3o2)cc1O	.	.	.	/	/	/
CCCCOc1ccc(-c2n[nH]c(=S)n2Cc2ccccc2)cc1	.	.	/	?	.	26µM
COc1ccc(CNC(=O)Cc2nn(C)c(=O)c3ccccc23)cc1	.	.	.	10µM	.	7.3µM
CCCCNC(=O)C1(C)CCCCN1Cc1ccc2ccccc2c1 (stereo not given)	/	/	/	23.1µM	.	?
CC1=C(/C=C/C(C)=C/C=C/C(C)=C\C(=O)O)C(C)(C)CCC1	50µM!	.	.	?	?	23µM!
CCOc1ccc(-c2csc(N)c2C(=O)OC)cc1	?	.	.	?	7.9µM	?
CCOc1ccccc1N(CC(=O)NC1CCCCC1)C(=O)c1nsc(Cl)c1Cl	.	.	.	.	.	26µM
CCN1C(=O)/C(=C/C=C2/SCCN2C)SC1=S	.	.	.	?	.	13µM
CCOC(=O)C1CCCN(CC(=O)N2CCCc3c2c(=O)oc2ccc(OCc4ccccc4)cc32)C1 (stereo not given)	.	.	/	.	/	?
COc1cccc(C(=O)Nc2ccccc2C(=O)OCc2cc(=O)n3c4c(sc3n2)CCCC4)c1	.	.	.	?	/	16µM
CN(Cc1ccco1)Cc1ccc(O)c2ncccc12	.	.	.	/	/	/
Cc1c(C(=O)NCc2nnc(-c3ccccc3)o2)oc2c(F)cccc12	.	.	.	.	.	.
COc1ccc(S(=O)(=O)N(CCN2CCOCC2)Cc2cc(OC)ccc2OC)cc1	.	.	.	.	.	13µM
CNS(=O)(=O)c1cccc(C(=O)OCc2cc(=O)oc3c(C)c(O)ccc23)c1	.	.	.	?	.	18.4µM
COC(=O)c1cccc(NC(=O)COc2cccc([N+](=O)[O-])c2)c1	.	.	.	.	.	?
Cc1ccc(/C=C2/NC(=O)N(Cc3ccccc3F)C2=O)s1	.	.	.	?	.	.
COc1cc(C#N)ccc1OCC(=O)N1CCc2ccccc2C1	.	.	.	.	.	.
COc1ccc2c(c1)CCc1cnc(-n3ncc(C(=O)NCC(C)(C)CN(C)C)c3C)nc1-2	/	/	/	.[9.04 µM]	/	?
COc1cccc(-c2ccc(SCC(=O)N3CCc4ccccc43)nn2)c1	/	.	.	/	/	/
Cc1cc2nn(-c3cccc4ccccc34)nc2cc1NC(=O)c1cccs1	.	.	.	23µM	.	.
SMILES	VDR inh	KAT2A inh	TDP1 inh	TDP1 cell CPT	PLK1 PBD block	TDP1 cell noCPT
O=S(=O)(c1ccccc1)c1nc(-c2ccccc2)oc1N1CCN(c2cccc(Cl)c2)CC1	.	.	.	?	/	?
Cc1cccc(N2CCN(C(=O)CN3C(=O)COc4ccc(S(=O)(=O)N5CCCCCC5)cc43)CC2)c1C	.	.	.	?	/	16µM
Cc1cccc(CC2CC(=O)N(c3nc4ccccc4s3)C2=O)c1 (stereo not given)	.	.	.	.	.	.
COc1ccc(-c2cccc(C3CC=CC4C3C(=O)N(Cc3ccccc3)C4c3ccc(OC)c(Cl)c3)c2)cc1 (stereo not given)	.	.	.	21µM	?	13µM
Cc1nc2cc(NC(=O)C3CC34CCN(Cc3ccc(O)c(Cl)c3)CC4)ccc2s1 (stereo not given)	/	/	/	.	/	.
COc1ccccc1N1CCN(CC(O)c2c(C)[nH]c3ccccc23)CC1 (stereo not given)	.	.	/	?	.	16µM
